{"source": "PubChem BioAssay", "data": [{"target": "Calmodulin-1 (Homo sapiens) (UniProt P0DP23)", "assay": "small molecules binding calmodulin-1 with EGTA – biochemical, small-molecule microarray, Cy5-labelled CALM1, profiling panel (AID 1111);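 also: labelled calmodulin applied in Tris saline Tween buffer holding calcium plus EGTA and DTT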", "details": "Cy5-CALM1 binding fluorescence, higher = more signal", "values": [{"smiles": "CCN1C(C)=C(C(=O)OC)[C@@H](c2ccccc2)N2C(=O)[C@@]3(C(=O)OC)O[C@@]12[C@@H]1C(=O)N(C)C(=O)[C@@H]13", "composite z-score": 0.439}, {"smiles": "CO[C@H]1COC(=O)[C@H](C)NC(=O)CC=C[C@@H](C)[C@H](NS(=O)(=O)c2ccc(C)cc2)COC(=O)CC=C[C@@H]1C", "composite z-score": -1.11}, {"smiles": "Cc1ccc(S(=O)(=O)N[C@H]2COC(=O)CC=C[C@H](C)COC(=O)N[C@@H](C)C(=O)CC=C[C@@H]2C)cc1", "composite z-score": -0.643}, {"smiles": "CN1C2C=C(c3ccc(CO)cc3)C(C3C(=O)N(C(N)=O)C(=O)C32)C1c1cccs1", "note": "(stereo unspecified)", "composite z-score": 0.45}, {"smiles": "CCCC=C(CCC)[C@@H](NS(=O)(=O)c1ccc(C(F)(F)F)cc1)c1ccc(-c2ccccc2)cc1", "composite z-score": 1.06}, {"smiles": "CO[C@H]1COC(=O)[C@@H](C)NC(=O)CC=C[C@@H](C)[C@H](OC)COC(=O)CC=C[C@@H]1C", "composite z-score": -1.88}, {"smiles": "C=CCC(OC(C)=O)[C@@H]1[C@@H](N(Cc2cc3ccccc3o2)C(=O)Cc2ccc(F)cc2)c2cc(OCCCO)ccc2N1C(=O)c1ccc(-c2ccccc2)cc1", "note": "(stereo partly specified)", "composite z-score": -0.302}, {"smiles": "Cc1ccc(N2C(=O)c3ccccc3[C@@H](C(=O)NCc3ccccc3)[C@@H]2c2ccc(CO)cc2)nc1", "composite z-score": -0.869}, {"smiles": "CCCC[C@@H]1C[C@H]1[C@@H](NC(=O)c1ccccc1)c1ccccc1C(F)(F)F", "composite z-score": 1.04}, {"smiles": "CN1C(=O)C2C=CC(C(O)c3ccc(N(C)C)cc3)N(Nc3ccc([N+](=O)[O-])cc3[N+](=O)[O-])C2C1=O", "note": "(stereo unspecified)", "composite z-score": 0.49}, {"smiles": "O=C1C2C=CC(C(O)C#Cc3ccccc3)N(Nc3ccccc3)C2C(=O)N1c1ccccc1", "note": "(stereo unspecified)", "composite z-score": 0.482}, {"smiles": "Cc1ccc(S[C@]2(C(=O)NCCN3CCOCC3)CC(=O)N(C3Cc4ccccc4C3)[C@@H]2c2ccc(CO)cc2I)cc1", "composite z-score": -0.0071}, {"smiles": "O=C1O[C@@H](c2ccccc2)[C@@H](c2ccccc2)N2[C@@H](c3ccc(O)cc3)[C@]3(C(=O)Nc4ccccc43)[C@@H](C(=O)N3CCN(c4ncccn4)CC3)[C@H]12", "composite z-score": 0.874}, {"smiles": "C=CC[C@]1(C(=O)NCC(O)CO)N=C(c2ccc(OCCCO)cc2)O[C@H]1c1ccccc1", "note": "(stereo partly specified)", "composite z-score": 1.66}, {"smiles": "CC[C@@H]1C=C(C(=O)O)[C@H](c2ccccc2)N1S(=O)(=O)c1ccc([N+](=O)[O-])cc1", "composite z-score": 0.354}, {"smiles": "CN1CCC(CCCO)=CC1C1CC1", "note": "(stereo unspecified)", "composite z-score": -1.21}, {"smiles": "C=CC[C@]1(C(=O)N2CCCCC2)N=C(c2ccc(OCCCO)cc2)O[C@H]1c1ccccc1N=[N+]=[N-]", "composite z-score": 2.16}, {"smiles": "COc1cccc([C@@H]2[C@@H](C)CC[C@H]3C(=O)N4[C@H](c5cccc(OC)c5)[C@@H](C)CC[C@H]4C(=O)N23)c1", "composite z-score": -0.2}, {"smiles": "COCCOC(=O)N1C(=O)[C@@]2(c3cc(C#CC4=CCCCC4)ccc31)[C@H](c1ccc(O)cc1)N1[C@H](c3ccccc3)[C@H](c3ccccc3)OC(=O)[C@H]1[C@@H]2C(=O)N1CCCCCCC1", "composite z-score": 1.11}, {"smiles": "C=CCC(OC(C)=O)[C@@H]1[C@@H](N(Cc2cccc3ccccc23)C(=O)c2ccc(C)cc2)c2cc(OCCCO)ccc2N1C(=O)c1ccc(-c2ccccc2)cc1", "note": "(stereo partly specified)", "composite z-score": -0.355}, {"smiles": "C=CCN1C(=O)[C@]2(O[C@H](CCn3cc(CCO)nn3)[C@@H]([Si](C)(C)c3ccc(OC)cc3)[C@@H]2C)c2cc(NC(=O)c3ccc(OC)cc3)ccc21", "composite z-score": 0.289}, {"smiles": "CC(=O)NCCCC[C@@H]1NC(=O)[C@@H]2C[C@H](C(=O)NCCCCCCN(C)C)[C@H](c3ccc(O)cc3)N2C1=O", "composite z-score": -0.158}, {"smiles": "CO[C@@H]1COC(=O)[C@H](COCc2ccccc2)NC(=O)CC=C[C@@H](C)[C@H](OC)COC(=O)[C@H](COCc2ccccc2)NC(=O)CC=C[C@H]1C", "composite z-score": -0.409}, {"smiles": "COCCOC(=O)N1C(=O)[C@@]2(c3ccccc31)[C@H](C(=O)N1CCc3cc(OC)c(OC)cc3C1)[C@H]1C(=O)O[C@H](c3ccccc3)[C@H](c3ccccc3)N1[C@@H]2c1ccccc1OCCO", "composite z-score": 1.25}, {"smiles": "C=C(CCCC)/C(=C/C[C@@H](OC(=O)c1ccncc1)c1cccc(OCCO)c1)c1cc(C(=O)OC)ccc1OC", "composite z-score": 0.652}, {"smiles": "C#CCCCON=C1C[C@@H](O)[C@@H](O)[C@@H]2[C@@H]3C(=O)N(Cc4ccc5c(c4)OCO5)C(=O)[C@@H]3CC[C@@H]12", "composite z-score": 0.127}]}, {"target": "Calmodulin-1 (Homo sapiens) (UniProt P0DP23)", "assay": "small molecules binding Ca-loaded calmodulin-1 – biochemical, small-molecule microarray, Cy5-labelled CALM1, plus calcium, artefact control for SMM control-protein annotation, profiling panel (AID 1112);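 also: score merges spot fluorescence with signal to noise from triplicate slides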", "details": "Cy5-CALM1 binding fluorescence, higher = more signal", "values": [{"smiles": "O=C1C2C=CC(C(O)Cc3ccccc3)N(Nc3ccc([N+](=O)[O-])cc3)C2C(=O)N1c1ccccc1", "note": "(stereo unspecified)", "composite z-score": 0.426}, {"smiles": "CC(C)C[C@@H]1NC(=O)[C@H](CC(C)C)NC(=O)[C@@]23C(=O)N[C@@H](Cc4ccccc4)C2[C@H](C)[C@@]2(C)O[C@H]2C3/C=C/CC/C=C/CNC1=O", "note": "(stereo partly specified)", "composite z-score": -0.747}, {"smiles": "COC(=O)[C@@]1(Cc2ccccc2CN=[N+]=[N-])N=C(c2ccc(OCCCO)cc2)O[C@H]1c1ccccc1N=[N+]=[N-]", "composite z-score": -0.17}, {"smiles": "CCOC(=O)C[C@H]1[C@H](OC(=O)Cc2ccc3c(c2)OCO3)[C@@H](NC(=O)c2ccc3ccccc3c2)c2cc(OCCCO)ccc2N1C(=O)Cc1ccc(OC)cc1", "composite z-score": 0.139}, {"smiles": "C[N+](C)(C)CCCCNC(=O)[C@H]1C[C@H]2C(=O)NCC(=O)N2[C@H]1c1cccc(OCCO)c1", "composite z-score": -1.96}]}]}
